Measurements from PubChem BioAssay AID651650 (Sanford-Burnham Center for Chemical Genomics, 2012).

target: Neuropilin-1 (Homo sapiens) (UniProt O14786); test: NRP-1 b1b2 CendR peptide binding inhibitors, dose response, biochemical, FP and AlphaScreen panel (AID 651650); details: NRP-1 b1b2 / RPARPAR peptide binding, FP or AlphaScreen; run 1, at 100 µM (top of the series)
Sequence (O14786 whole entry, looked up): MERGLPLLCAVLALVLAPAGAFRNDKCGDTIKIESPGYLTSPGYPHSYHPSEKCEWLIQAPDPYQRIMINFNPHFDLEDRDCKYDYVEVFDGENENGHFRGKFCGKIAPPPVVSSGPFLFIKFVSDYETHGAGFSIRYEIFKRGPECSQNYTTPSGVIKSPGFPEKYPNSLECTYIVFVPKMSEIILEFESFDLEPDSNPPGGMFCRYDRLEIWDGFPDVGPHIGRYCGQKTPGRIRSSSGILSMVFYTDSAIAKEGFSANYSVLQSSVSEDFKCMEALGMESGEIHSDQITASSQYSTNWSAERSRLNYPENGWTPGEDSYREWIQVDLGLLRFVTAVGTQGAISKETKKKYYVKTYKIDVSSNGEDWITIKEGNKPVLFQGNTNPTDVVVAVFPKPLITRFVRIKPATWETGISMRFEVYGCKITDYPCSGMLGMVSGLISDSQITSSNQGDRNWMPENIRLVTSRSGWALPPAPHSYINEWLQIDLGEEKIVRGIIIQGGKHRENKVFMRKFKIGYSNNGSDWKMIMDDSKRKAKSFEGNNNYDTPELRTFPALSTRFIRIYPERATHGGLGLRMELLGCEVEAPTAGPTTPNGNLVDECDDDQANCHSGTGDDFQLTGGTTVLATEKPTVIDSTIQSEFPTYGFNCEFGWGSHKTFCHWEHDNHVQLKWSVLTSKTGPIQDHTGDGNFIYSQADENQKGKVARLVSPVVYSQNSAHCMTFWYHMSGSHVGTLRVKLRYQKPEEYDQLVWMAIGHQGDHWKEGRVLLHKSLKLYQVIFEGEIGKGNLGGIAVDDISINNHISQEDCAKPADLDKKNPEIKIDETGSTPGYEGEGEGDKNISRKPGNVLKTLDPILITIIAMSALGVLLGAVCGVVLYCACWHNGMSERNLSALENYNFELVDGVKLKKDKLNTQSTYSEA

SMILES	inhibition [%]
Cc1ccc(Cn2c(C(C)Nc3nc(-c4ccc(Cl)c([N+](=O)[O-])c4)cs3)nc3cc(C(F)(F)F)ccc32)cc1 (stereo not drawn)	41.6
CCOC(=O)C1=C(C)NC2=C(C(=O)CCC2)C1c1cn(Cc2ccc(Cl)cc2Cl)nc1-c1ccccc1 (stereo not drawn)	72.6
Cc1ccccc1Nc1nc(N)nc(COC(=O)CC2CC3CCC2C3)n1 (stereo not drawn)	3.37
COc1ccccc1N1CCN(C2CCCN(C(=O)Cn3cccn3)C2)CC1 (stereo not drawn)	38.2
Cc1onc(-c2ccccc2)c1C(=O)N1CCCC1	31.9
Cn1c(=NC(=O)COc2ccccc2)sc2ccccc21	-1.2
C/C(=N\N=c1/sc2ccccc2n1C)c1ccccn1	23.1
CN(C)CCn1c(=O)n(-c2ccc(F)cc2)c(=O)c2c3c(sc21)CCCCC3	77.8
COc1ccc(NC(=O)CN2CCN(c3c(C)cc(C)cc3C)CC2)cc1	2.2
CCC1CCCCN1C(=S)Nc1ccc(OC(F)F)cc1 (stereo not drawn)	69.3
Cc1ccccc1-n1ncc2c1CC(C)(C)CC2NC(=O)c1ccncc1 (stereo not drawn)	28.1
CC(C)C(N)c1csc(NC(=O)Nc2cccc(C(F)(F)F)c2)n1 (stereo not drawn)	28.7
O=C(O)c1ccccc1CSc1ccccn1	101
O=C(OCn1nnc2ccccc2c1=O)c1ccc(Br)o1	25.4
O=C(Nc1cccc(C(F)(F)F)c1)C1Cc2c(-c3cccc(F)c3)ccnc2O1 (stereo not drawn)	18.4
c1cc(CNc2ccc3c(c2)OCO3)ccn1	27.1
CC(C)NC(=O)c1c(CSc2ccccc2)noc1C(=O)NCc1ccccc1	49
NC(N)=NCCC[C@H](NC(=O)OCc1ccccc1)C(=O)O	17.2
C=C1CCN([C@@H](CC(C)C)C(=O)NCc2ccccc2)S(=O)(=O)c2ccccc21	12.9

SMILES	inhibition [%]
CN(C)CCOC(c1ccc(Cl)cc1)c1ccccn1 (stereo not drawn)	32
Cn1c(=O)c2c(nc(OCc3cccnc3)n2Cc2ccccc2)n(C)c1=O	66.1
CCOC(=O)Cc1csc(NC(=O)CSc2ncnc3c2cnn3-c2ccccc2Cl)n1	11.5
COc1ccc(C2CC(O)(c3ccccc3)Oc3cc(OC)ccc32)cc1 (stereo not drawn)	7.29
O=C(O)c1ccccc1SCC(=O)N1CCCCC1	52.9
CCCN=C1N/C(=C\c2ccco2)C(=O)N1c1ccccc1	3.93
CCCCN(c1ccccc1)S(=O)(=O)c1ccc2c(c1)CCN2C(=O)CCC(=O)O	8.36
CCN(CCCNC(=O)CNC(=O)c1nn(-c2ccc(OC)cc2OC)c(=O)c2ccccc12)c1cccc(C)c1	24.3
CCC1=C(OC(=O)N(CC)CC)N2C(=O)OC(=NCCOC)[C@]2(Cc2ccccc2)[C@H]2C1=CC[C@H]1C(=O)N(CC(=O)OC)C(=O)[C@H]12	56.3
CC(=O)Nc1cccc(-c2csc(NCc3ccccc3)n2)c1	26.4
CC1CCN(C(=O)c2[nH]cnc2C(=O)NCc2ccc(CNC(=O)OC(C)(C)C)cc2)CC1	55.2
Cc1ccccc1S(=O)(=O)Nc1nc2ccccc2nc1NCCO	25.8
C[C@@H](NC(=O)c1nc[nH]c1C(=O)NCc1ccccc1)c1ccccc1	23.1
CC(C)C[C@@H](COc1ccccc1)N1CCN(CCc2ccccc2)CCC1=O	46.6
Cc1cc2cc(CNC(=O)c3ccco3)ccc2n1C	40.6
CC(=O)Oc1cc2c(c3ccccc13)CCC2=O	23.4
CC(C(=O)N1CCN(c2ccc(Cl)cc2)CC1)c1ncc(C(F)(F)F)cc1Cl (stereo not drawn)	-2.5
O=C(CSc1nc(O)c(Cc2ccccc2)c(=O)n1-c1ccccc1)N1CCOCC1	-18.5
N=C1C(=O)OCC1c1cc(Cl)ccc1NC(=O)Nc1ccccc1 (stereo not drawn)	47.4
